We go through 31 molecules from PubChem BioAssay.

Values joined by “and” are separate entries in the source; they are usually repeats but may differ in a detail not shown here. Identical values can stand only once. Results filed as inconclusive are left out. Active and inactive are the calls of the source.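 How the source made its calls, unless noted: active means compounds whose cell count with miR-34 switched on is under 0.7 times the count with it off; inactive means the rest.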

The first test in a line: growth inhibition of DIPG glioma cells, dose response, cell-based, SU-DIPG-IV, MIPE4.0, CellTiter-Glo, qHTS (AID 1347063; cut-off not given, nearly all actives have AC50 up to about 30 µM;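 further: compound exposure lasted 48 hours before the viability readout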). Conditions: SU-DIPG-IV viability, CellTiter-Glo ATP luminescence. In general terms: In ATP-based viability assays light output follows the ATP content of the culture.
`Cc1cccc(C)c1NC(=O)CN1CCCC1=O`: the molecule was classed as inactive.
On the same count and under the same terms, the result for `C#C[C@]1(O)C=C[C@H]2[C@@H]3CCC4=CC(=O)CC[C@@H]4[C@H]3CC[C@@]21CC` reads “inactive”.
In the case of `Fc1ccc(C(OCCN2CCN(CCCc3ccccc3)CC2)c2ccc(F)cc2)cc1`, the AC50 (in general, the concentration at which the activity in the assay is half-maximal) is 13.2 µM (active).
For `C[C@]12CC[C@H](O)CC1=CC[C@@H]1[C@@H]2CC[C@]2(C)C(=O)CC[C@@H]12`, the outcome was inactive.
Same read-out and setting: the result for `NCC1(CC(=O)O)CCCCC1` reads “inactive”; that for `CCCC[N+]1(C)[C@@H]2CC(OC(=O)[C@H](CO)c3ccccc3)C[C@H]1[C@@H]1O[C@@H]12` (some centres not stated), “inactive”.
Same read-out and setting: the same measure for `COc1ccc(C(=O)c2c(C)n(CCN3CCOCC3)c3ccccc23)cc1`: “inactive”.

A short description of another test: growth inhibition of DIPG glioma cells, dose response, cell-based, SU-DIPG-XIII, MIPE5.0, CellTiter-Glo, qHTS (AID 1347064; cut-off not given, nearly all actives have AC50 up to about 23 µM). The settings on record: SU-DIPG-XIII viability, CellTiter-Glo ATP luminescence.
Consider `Cc1cccc(C)c1NC(=O)CN1CCCC1=O`, for which the molecule was called inactive.
Turning to `Cn1c(CCCC(=O)O)nc2cc(N(CCCl)CCCl)ccc21`, the result was inactive.
For the molecule `C#C[C@]1(O)C=C[C@H]2[C@@H]3CCC4=CC(=O)CC[C@@H]4[C@H]3CC[C@@]21CC`, the molecule was called inactive.
On the same count and under the same terms, the result for `COC[C@@H](NC(C)=O)C(=O)NCc1ccccc1` reads “inactive”; that for `C[C@]12CC[C@H](O)CC1=CC[C@@H]1[C@@H]2CC[C@]2(C)C(=O)CC[C@@H]12`, “inactive”.
The same measure, in the same setting: the same measure for `NCC1(CC(=O)O)CCCCC1`: “inactive”; for `CCCC[N+]1(C)[C@@H]2CC(OC(=O)[C@H](CO)c3ccccc3)C[C@H]1[C@@H]1O[C@@H]12` (some centres not stated): “inactive”.

A further test in a line: viability loss in pontine glioma line – cell-based, SU-DIPG-XXV, MIPE5.0, CellTiter-Glo, qHTS, dose response (AID 1347065; cut-off not given, nearly all actives have AC50 up to about 26 µM;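 further: cells exposed to compound for 48 hours before ATP readout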). The settings on record: CellTiter-Glo ATP luminescence.
In the case of `Cc1cccc(C)c1NC(=O)CN1CCCC1=O`, the result was inactive.
On the same count and under the same terms, the same measure for `Cn1c(CCCC(=O)O)nc2cc(N(CCCl)CCCl)ccc21`: “inactive”.
Same read-out and setting: the result for `C#C[C@]1(O)C=C[C@H]2[C@@H]3CCC4=CC(=O)CC[C@@H]4[C@H]3CC[C@@]21CC` reads “inactive”.
In the case of `Fc1ccc(C(OCCN2CCN(CCCc3ccccc3)CC2)c2ccc(F)cc2)cc1`, the AC50 is 8.33 µM (active).
For `COC[C@@H](NC(C)=O)C(=O)NCc1ccccc1`, the call was inactive.
For `C[C@]12CC[C@H](O)CC1=CC[C@@H]1[C@@H]2CC[C@]2(C)C(=O)CC[C@@H]12`, the outcome was inactive.
Same read-out and setting: the same measure for `NCC1(CC(=O)O)CCCCC1`: “inactive”; for `CCCC[N+]1(C)[C@@H]2CC(OC(=O)[C@H](CO)c3ccccc3)C[C@H]1[C@@H]1O[C@@H]12` (some centres not stated): “inactive”.

The nature of a further test: SU-DIPG-VI glioma cell viability, MIPE4.0 library, CellTiter-Glo luminescence, qHTS (AID 1347066; cut-off not given, nearly all actives have AC50 up to about 30 µM;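 further: cells exposed to compound for 48 hours before readout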). Conditions: CellTiter-Glo ATP luminescence.
Consider `Cn1c(CCCC(=O)O)nc2cc(N(CCCl)CCCl)ccc21`, for which the call was inactive.
Still for that read-out and setting: the same measure for `C#C[C@]1(O)C=C[C@H]2[C@@H]3CCC4=CC(=O)CC[C@@H]4[C@H]3CC[C@@]21CC`: “inactive”.
With `Fc1ccc(C(OCCN2CCN(CCCc3ccccc3)CC2)c2ccc(F)cc2)cc1`, the AC50 was 16.6 µM (active).
With `COC[C@@H](NC(C)=O)C(=O)NCc1ccccc1`, the molecule was classed as inactive.
As for `C[C@]12CC[C@H](O)CC1=CC[C@@H]1[C@@H]2CC[C@]2(C)C(=O)CC[C@@H]12`, the outcome was inactive.
Same read-out and setting: the result for `NCC1(CC(=O)O)CCCCC1` reads “inactive”; that for `CCCC[N+]1(C)[C@@H]2CC(OC(=O)[C@H](CO)c3ccccc3)C[C@H]1[C@@H]1O[C@@H]12` (some centres not stated), “inactive”.
For the molecule `COc1ccc(C(=O)c2c(C)n(CCN3CCOCC3)c3ccccc23)cc1`, the molecule was called inactive.

The next test in a line: JHH-DIPG-1 glioma cell viability, MIPE5.0 library, CellTiter-Glo luminescence, qHTS (AID 1347067; cut-off not given, nearly all actives have AC50 up to about 26 µM;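 further: cells exposed to compound for 48 hours before readout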). The settings on record: JHH-DIPG-1 glioma viability, CellTiter-Glo ATP luminescence.
Take `Cc1cccc(C)c1NC(=O)CN1CCCC1=O`: the result was inactive.
Same read-out and setting: the same measure for `C#C[C@]1(O)C=C[C@H]2[C@@H]3CCC4=CC(=O)CC[C@@H]4[C@H]3CC[C@@]21CC`: “inactive”.
On to `Fc1ccc(C(OCCN2CCN(CCCc3ccccc3)CC2)c2ccc(F)cc2)cc1`, for which the AC50 is 18.6 µM (active).
As for `COC[C@@H](NC(C)=O)C(=O)NCc1ccccc1`, the result was inactive.
On to `C[C@]12CC[C@H](O)CC1=CC[C@@H]1[C@@H]2CC[C@]2(C)C(=O)CC[C@@H]12`, for which the molecule was classed as inactive.
The same measure, in the same setting: the result for `CCCC[N+]1(C)[C@@H]2CC(OC(=O)[C@H](CO)c3ccccc3)C[C@H]1[C@@H]1O[C@@H]12` (some centres not stated) reads “inactive”.
Turning to `COc1ccc(C(=O)c2c(C)n(CCN3CCOCC3)c3ccccc23)cc1`, the AC50 is 16.6 µM (active).

The nature of another test: SU-DIPG-XXV glioma cell viability, MIPE5.0 library, qHTS (AID 1347068; cut-off not given, nearly all actives have IC50 up to about 30 µM;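 on IC50: cells exposed to compound for 48 hours before viability readout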).
Conditions: not given
Background: Quantitative high-throughput screening tests each substance at several concentrations.
`Cc1cccc(C)c1NC(=O)CN1CCCC1=O`: the molecule was called inactive.
The same measure, in the same setting: the result for `Cn1c(CCCC(=O)O)nc2cc(N(CCCl)CCCl)ccc21` reads “inactive”.
As for `Fc1ccc(C(OCCN2CCN(CCCc3ccccc3)CC2)c2ccc(F)cc2)cc1`, the IC50 (in general, the midpoint of a concentration-inhibition curve) was 16.6 µM (active).
For `COC[C@@H](NC(C)=O)C(=O)NCc1ccccc1`, the molecule was called inactive.
Same read-out and setting: the same measure for `C[C@]12CC[C@H](O)CC1=CC[C@@H]1[C@@H]2CC[C@]2(C)C(=O)CC[C@@H]12`: “inactive”; for `NCC1(CC(=O)O)CCCCC1`: “inactive”; for `CCCC[N+]1(C)[C@@H]2CC(OC(=O)[C@H](CO)c3ccccc3)C[C@H]1[C@@H]1O[C@@H]12` (some centres not stated): “inactive”.

A short description of another test: sensitizers of A549 cells to miR-34 induction, primary screen, imaging, A549 dox-inducible miR-34, nuclei and caspase counts (AID 1347080). Conditions: A549 miR-34 inducible, Hoechst nuclei count, 48 h; hits give low values.
With `Cc1cccc(C)c1NC(=O)CN1CCCC1=O`, the fold change is 0.975 (inactive) and 0.928 (inactive).
Same read-out and setting: the same measure for `CC(=O)[C@H]1CC[C@H]2[C@@H]3CC[C@H]4C[C@H](O)CC[C@]4(C)[C@H]3C(=O)C[C@]12C`: 1.12 (inactive) and 0.844 (inactive); for `CC(O)CN1CCN(CC(=O)[O-])CCN(CC(=O)[O-])CCN(CC(=O)[O-])CC1.[Gd+3]` (configuration not stated): 0.973 (inactive); for `CCCN1CCC[C@@H]2Cc3nc(N)ncc3C[C@H]21`: 0.958 (inactive).
Same read-out and setting: the same measure for `CC(C)c1c(CN(C)C(C)Cc2ccccc2)n(C)n(-c2ccccc2)c1=O` (configuration not stated): 0.889 (inactive); for `Cn1c(CCCC(=O)O)nc2cc(N(CCCl)CCCl)ccc21`: 1.1 (inactive) and 0.89 (inactive); for `O=[N+]([O-])c1ccc([As](=O)(O)O)cc1`: 0.887 (inactive).
Same read-out and setting: the same measure for `COc1ccc(CN2CCNCC2)c(OC)c1OC`: 0.892 (inactive); for `COP(=O)(OC)C(O)C(Cl)(Cl)Cl` (configuration not stated): 0.918 (inactive).
Consider `Cc1ncsc1CCCl`, for which the fold change was 0.959 (inactive) and 0.961 (inactive).
Turning to `CCCCc1ccc(C(=O)O)nc1`, the fold change is 0.891 (inactive) and 0.841 (inactive).
On the same count and under the same terms, the result for `Cc1ccc(S(=O)(=O)N[C@@H](CCCCN)C(=O)CCl)cc1` reads 0.989 (inactive) and 0.965 (inactive); that for `Fc1ccc(C(OCCN2CCN(CCCc3ccccc3)CC2)c2ccc(F)cc2)cc1`, 1.71 (inactive) and 1.06 (inactive) and 1.14 (inactive); that for `CC[N+](CC)(CC)CC`, 0.929 (inactive).
On to `O=c1n(Cl)c(=O)n(Cl)c(=O)n1Cl`, for which the fold change was 0.97 (inactive).
Consider `CCCCC/C=C\C/C=C\C/C=C\C/C=C\CCCC(=O)NCC(=O)O`, for which the fold change is 0.935 (inactive) and 1.01 (inactive).
Same read-out and setting: the result for `CCOC(=O)CC(SP(=S)(OC)OC)C(=O)OCC` (configuration not stated) reads 0.857 (inactive).
Still for that read-out and setting: the same measure for `C[C@]12CC[C@H](O)CC1=CC[C@@H]1[C@@H]2CC[C@]2(C)C(=O)CC[C@@H]12`: 0.917 (inactive); for `O=C(O)Cc1ccccc1`: 0.869 (inactive) and 0.823 (inactive).
Same read-out and setting: the same measure for `Cc1nnc2n1-c1sc(CCC(=O)N3CCOCC3)cc1C(c1ccccc1Cl)=NC2`: 1.01 (inactive); for `CCCC[N+]1(C)[C@@H]2CC(OC(=O)[C@H](CO)c3ccccc3)C[C@H]1[C@@H]1O[C@@H]12` (some centres not stated): 0.89 (inactive).
For the molecule `CNCC(=O)c1ccc(O)c(O)c1`, the fold change was 0.925 (inactive) and 0.971 (inactive).
On the same count and under the same terms, the same measure for `O=C(NC(=O)c1c(F)cccc1F)Nc1cc(Cl)c(OC(F)(F)C(F)C(F)(F)F)cc1Cl` (configuration not stated): 1.06 (inactive); for `CC(C)NCC(O)c1ccc(N)c(C#N)c1` (configuration not stated): 0.911 (inactive) and 0.954 (inactive) and 0.854 (inactive).
Same read-out and setting: the same measure for `CN1C[C@@H](NS(=O)(=O)N(C)C)C[C@@H]2c3cccc4c3c(cn4C)C[C@H]21`: 0.878 (inactive); for `O=C1NCN(c2ccccc2)C12CCN(CC1COc3ccccc3O1)CC2` (configuration not stated): 1.02 (inactive) and 0.89 (inactive) and 0.887 (inactive); for `COc1ccc(C(=O)c2c(C)n(CCN3CCOCC3)c3ccccc23)cc1`: 0.898 (inactive).
As to `N#CC(C#N)=Cc1ccc(O)c(O)c1`, the fold change is 1.02 (inactive) and 0.942 (inactive) and 0.96 (inactive).
